An excerpt weighted towards active compounds, which were near 21% of everything screened.
Cycloheximide cs: counter-screen for Shiga toxin inhibitors: cycloheximide protein synthesis inhibition; 300,000 tested, 12% active; max response, %; AID 2314; cell reporter, cycloheximide protein synthesis inhibition counterscreen; in the data active = max response mostly above about 13%, no sharp cut-off; inactive = mostly below about 14%; also: read at 38.3 µM for the half of the compounds with a filed dose; 0% is about no effect
Shiga inhibitor: inhibitors of Shiga toxin in Vero cells | Vero cells, Shiga toxin protein synthesis inhibition reporter | inhibition, % at 38.7 µM | 290,000 tested, 9.2% active; in the data active = inhibition mostly above about 28%, no sharp cut-off; inactive = mostly below about 43%; also: 0% is about no effect
Pf growth 48h: P. falciparum growth inhibition at 48 hours (one generation) | P. falciparum luciferase growth in erythrocytes, 48 h | Potency, µM (series often up to 28.7 µM), for the others: at the highest dose activity change, negative = inhibition, hits mostly inhibitors | AID 504832 | 310,000 tested, 5.9% active; also: potency is read from the fitted curve at half-maximal effect; % is scaled to controls: 0 for no effect and ±100 for the full control effect
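Firefly luciferase activity from engineered P. falciparum reports growth; inhibitors lower the luminescent signal. Cultures contained 2% hematocrit erythrocytes at 0.1% final parasitemia.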
HCMV inh: blocks human cytomegalovirus replication | HFF cells, HCMV-luciferase reporter, 72 h; active compounds read low | activity change, negative = inhibition, % at 57.5 µM | 410,000 tested, 4.5% active | AID 1259415; in the data active = activity change below about -60%; inconclusive = no clear call, values can overlap the other calls; inactive = above about -39%; also: % is scaled to controls: 0 for no effect and ±100 for the full control effect
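Inhibition of viral replication was scored as loss of reporter luminescence in HFFs infected with HCMV-luciferase (MOI 1 PFU/cell) for 72 h; compounds tested at 2 doses, normalized to buffer and Salinomycin controls.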
HCV inhibitor: HCV inhibition | Huh7.5.1 HCVcc-Cre infection, luciferase reporter, 44 h | Potency, µM (titrated, usually from 41.8 µM), without a hit: at the top dose activity change, negative = inhibition, actives largely listed as inhibitors | 340,000 tested, 3.4% active | AID 651820; also: potency is read from the fitted curve at half-maximal effect; % is scaled to controls: 0 for no effect and ±100 for the full control effect
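Compounds are dispensed onto cells plated 4 h earlier at 1,000 per well, with HCVcc-Cre virus (about 0.5 moi) added next. Following 44 h of culture, luminescent signal is measured for 15 sec after 15 min with substrate at room temperature.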
Pf growth 96h: inhibits malaria parasite growth, 96 h; P. falciparum luciferase reporter growth, 96 h; Potency, µM (series often up to 28.7 µM), without a hit: at the highest dose activity change, negative = inhibition, most hits filed as inhibitors; 320,000 tested, 6.9% active; also: potency is read from the fitted curve at half-maximal effect; % is scaled to controls: 0 for no effect and ±100 for the full control effect
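Infected RBCs, 2% Hct / 0.05% parasitemia final; luciferase-reporter P. falciparum; cpd 96 h, 37 C, 5% CO2; luciferase detection reagent; luminescence.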
* = called active by the depositor; i = inactive; ? = inconclusive; · = not tested or not shown. Unless noted, calls follow the shape of the dose curve; as a rule, active = well fitted inhibition curve with a large enough effect; inconclusive = small, poorly fitted or top-dose-only effect, or another doubt; inactive = no such curve, though single readings can be large or run the other way.

SMILES | Cycloheximide cs | Shiga inhibitor | Pf growth 48h | HCMV inh | HCV inhibitor | Pf growth 96h
O=[N+]([O-])c1ccc(CSc2nnc(Cc3ccccc3)n2-c2ccc(F)cc2)cc1 | 3.3 | -6.1 | ? | ? | -2.2% | ?
CS(=O)(=O)N(CC(=O)N1CCN(c2ccccc2F)CC1)C1CCCCC1 | 5.8 | -1.8 | 14.3% | ? | -0.8% | 0.0%
CC(C)(C)n1nnnc1C(c1ccccc1)N1CCN(c2ncc(C(F)(F)F)cc2Cl)CC1 (stereo not drawn) | · | · | · | -77.5* | · | ·
C[C@H](NC(=O)c1[nH]cnc1C(=O)N[C@@H](C)CO)c1ccccc1 | · | · | · | -8.1 | · | ·
C/C(=N\Nc1nccnc1Cl)c1ccc(O)c(C)c1 | 28.1* | · | 70.2% | 70.4 | -5.5% | 122.5%
COCCCNC(=O)Cn1c(=O)n(-c2ccccc2)c(=O)c2c1c1cc(OC)ccc1n2C | · | · | · | 22.9 | · | ·
Cn1c(NC(=O)C[n+]2cc(-c3ccc(F)cc3)n3c2CCC3)cc(=O)n(C)c1=O | -2.8 | 19.2 | 3.7µM* | -21.1 | 12.3% | 0.586µM*
CNC(=O)c1c(I)c(C(=O)NCC(=O)Nc2c(I)c(C(=O)O)c(I)c(C(=O)NCCO)c2I)c(I)c(N(C)C(C)=O)c1I | · | · | -21.8% | · | 10.5% | -1.1%
COc1cccc(-c2ncc3ccccc3c2COC(=O)N(C)C)c1 | · | · | -5.9% | 3.7 | ? | ?
O=c1cc(O)c2sc(Nc3cccc(C(F)(F)F)c3)nc2[nH]1 | 3.4 | -1.2 | ? | -39.6 | 10.9% | 0.0%
COC(=O)C1=C(c2ccc3ccccc3c2)C[C@@H]2CC[C@H]1N2C(=O)NCc1ccc(C(F)(F)F)cc1 | · | · | 8.28µM* | 86.5 | ? | ?
COC(=O)c1cc2c(C)c(C)c3ccccn3c-2c1C(=O)OC | -1.1 | -11.0 | · | -36.1 | ? | 13.1µM*
COc1ccc(C(=O)N/N=C/c2ccc(N(C)c3ccccc3)cc2)cc1 | · | · | · | -36.5 | 7.08µM* | ·
COc1ccc(C(=O)NCC(=O)N2CCN(c3ccc(Cl)cc3)CC2)cc1 | -5.7 | -6.1 | 0.3% | ? | 5.8% | -29.1%
O=Cc1c(N2CCC3(CC2)OCCO3)nc2ccccn2c1=O | -2.2 | -3.1 | 10.8% | 5.1 | 7.1% | 4.7%
Cc1cc(NC(=O)CN2CCCC(C)C2)no1 (stereo not drawn) | 12.8* | 48.9* | 70.3% | ? | 6.9% | 19.0%
Cc1ccc(C(=O)OCc2cn(-c3ccccc3)nn2)cc1 | 17.0 | -5.9 | 13.1µM* | -33.2 | -4.2% | ?
COc1cc(NC(=O)C2CCCCC2)c2ncccc2c1 | -0.7 | -2.4 | · | 23.8 | 10µM* | ?
COc1ccccc1NS(=O)(=O)c1cccc(NC(=O)c2[nH]c(C)c(C(C)=O)c2C)c1 | -2.1 | -4.9 | ? | 0.0 | 12.6µM* | ?
O=C(CSc1ncn[nH]1)Nc1ccc2c(c1)OCCO2 | 13.6 | 21.1 | · | 34.4 | 0.5% | 67.0%
Cc1ccc(Cl)cc1NC(=O)N1CCC(CN2CCc3ccccc3C2)CC1 | · | · | · | 81.0 | · | ·
CN1CC=C(c2c[nH]c3ccccc23)CC1 | -1.1 | -6.0 | 2.62µM* | 9.1 | 6.31µM* | 24.3%
Cc1ccc(C(=O)N/C(=C\c2sccc2C)C(=O)NCc2ccncc2)cc1 | -6.1 | -14.0 | 4.7% | -14.6 | 10.7% | 35.8%
O=C(OCc1ccc(Br)cc1)c1cccnc1 | -3.0 | 2.5 | 3.9% | -5.8 | 35.2% | 17.4%
CCOc1ccnc2c1c(=O)n(Cc1cc(OC)cc(OC)c1)c(=O)n2C | 4.8 | 14.3 | ? | -22.5 | -17.2% | ?
SMILES | Cycloheximide cs | Shiga inhibitor | Pf growth 48h | HCMV inh | HCV inhibitor | Pf growth 96h
COc1ccc(CC(N)c2csc(NC(=O)c3ccccc3OC)n2)cc1 (stereo not drawn) | · | · | · | -81.5* | · | ·
O=C(Nc1cccc2cccnc12)c1c(Cl)cc(Cl)cc1Cl | 16.7 | -4.2 | · | · | · | ·
CCOC(=O)Cc1csc(NC(=O)Nc2cccc(Cl)c2)n1 | 8.9* | 25.7 | 12.1% | -60.3* | ? | -26.6%
O=c1[nH]c(SCc2cccc(Cl)c2)nc2[nH]ncc12 | 20.5* | 17.5 | 5.2% | 4.8 | 1.6% | -4.0%
CCC(C)NC(=S)Nc1ccc(F)cc1 (stereo not drawn) | 0.7 | 25.7 | 12.0% | -19.6 | -12.9% | -4.1%
O=C(c1cccc(NS(=O)(=O)c2ccccc2)c1)N1CCCC1 | -2.4 | -11.0 | 2.8% | -3.8 | 10.5% | 11.7%
CC(C)(C)c1ccc(OCCOCCn2cnc3ccccc3c2=O)cc1 | 35.5* | 55.3 | -17.5% | 9.4 | ? | 41.2%
CC(C)n1nc(C(=O)Nc2ccc3c(c2)OCO3)c2ccccc2c1=O | · | · | 11.6% | -23.4 | -2.3% | 16.2%
O=C(CCCn1c(=S)[nH]c2cc3c(cc2c1=O)OCO3)NCc1cccc(Cl)c1 | -1.7 | 0.8 | -29.4% | -13.1 | 13.1% | 9.28µM*
Fc1cccc(NC(=S)NNc2c3ccccc3nc3ccccc23)c1 | 7.9 | 16.8 | 2.08µM* | 16.2 | 4.47µM* | 0.5%
CN(C)c1ccc(/C=N\NC(=O)c2ccc(Cn3cc(Cl)cn3)cc2)cc1 | -1.7 | -3.6 | -8.7% | ? | ? | 0.4%
COc1cccc(/C=C/C(=O)OCC(=O)c2ccc(C)c(C)c2)c1OC | · | · | -23.8% | ? | ? | -21.7%
COc1ccc(-c2nnc(NC(=O)C(C)C)s2)c(OC)c1 | 20.7* | 52.3 | · | 18.8 | 3.1% | 52.1%
CNC(=O)OCc1snc(-c2ccccc2)c1COC(=O)NC | · | · | · | -13.7 | · | ·
Cc1nc(NC(=O)CC(C)C)sc1-c1csc(Nc2ccc(Cl)cc2Cl)n1 | 21.8 | 19.1 | ? | ? | -28.2% | 9.28µM*
COc1ccccc1CCNC(=O)C(=O)NCCC1CCCCN1S(=O)(=O)c1ccccc1 (stereo not drawn) | · | · | 49.8% | -25.7 | ? | 82.2%
COc1ccccc1Oc1ccc2c(c1)C(=O)N(c1cccc(O)c1)C2=O | 27.8* | 38.4* | 2.62µM* | -4.7 | 22.2% | 66.3%
CN(C)c1ccc(N/C=C/C(=O)c2ccc(F)cc2)cc1 | 64.5* | 63.1* | ? | · | -3.9% | ·
